# Sampled rows, rich in hits. Any-hit rate of the full collection: about 0.32%.
# TRPV1 potentiator: HTS Assay for Compounds that Act as Potentiators of the Vanilloid Receptor 1; TRPV1-expressing cells, Fluo-8 calcium influx, capsaicin EC20 potentiation; potentiation, % at 8.33 µM; 320,000 compounds, 0.02% hits; in the data active = potentiation above about 80%; inconclusive = between about 30% and that limit
# Target sequence (Q8NER1 whole entry, looked up): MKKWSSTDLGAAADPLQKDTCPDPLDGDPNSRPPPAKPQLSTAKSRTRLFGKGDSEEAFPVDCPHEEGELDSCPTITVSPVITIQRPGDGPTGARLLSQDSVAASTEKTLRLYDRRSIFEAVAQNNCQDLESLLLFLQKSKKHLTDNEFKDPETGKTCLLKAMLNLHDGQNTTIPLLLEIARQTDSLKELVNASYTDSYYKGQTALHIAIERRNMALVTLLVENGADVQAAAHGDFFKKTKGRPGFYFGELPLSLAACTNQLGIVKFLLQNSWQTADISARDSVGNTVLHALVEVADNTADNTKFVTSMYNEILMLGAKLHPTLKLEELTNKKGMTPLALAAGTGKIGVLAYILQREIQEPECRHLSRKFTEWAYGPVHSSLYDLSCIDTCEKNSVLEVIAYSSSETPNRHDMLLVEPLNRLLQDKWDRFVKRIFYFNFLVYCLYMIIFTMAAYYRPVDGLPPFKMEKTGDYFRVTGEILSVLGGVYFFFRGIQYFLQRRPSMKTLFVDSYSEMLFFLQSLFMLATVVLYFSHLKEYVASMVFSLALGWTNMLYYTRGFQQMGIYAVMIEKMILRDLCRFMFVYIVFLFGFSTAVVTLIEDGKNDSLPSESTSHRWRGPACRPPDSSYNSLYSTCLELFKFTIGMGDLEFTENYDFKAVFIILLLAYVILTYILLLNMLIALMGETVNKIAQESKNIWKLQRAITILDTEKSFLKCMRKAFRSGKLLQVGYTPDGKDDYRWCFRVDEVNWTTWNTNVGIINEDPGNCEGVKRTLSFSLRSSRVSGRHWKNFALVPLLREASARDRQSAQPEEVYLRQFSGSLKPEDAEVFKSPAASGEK
#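 TRPV1-expressing cells were cultured overnight at 35.5C and loaded with Fluo-8 calcium dye for 40 to 90 min at room temperature. After a 10 s baseline, compound was added and calcium influx was read kinetically for 3 min (ex 480/em 520 nm).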
# Menin MLL FP TR: qHTS Assay for Inhibitors Targeting the Menin-MLL Interaction in MLL Related Leukemias: Competition With Texas Red Labeled MLL-derived Mutant Peptide | AID 1768, 2009 | 270,000 compounds, 0.23% hits | Potency, µM (series often up to 61.6 µM), hits mostly inhibitors | Menin + Texas Red MLL mutant peptide, fluorescence polarization; active = well fitted inhibition curve with a large enough effect in the polarisation, with a control signal flat, not every such curve was filed as active; inconclusive = small, poorly fitted or top-dose-only effect, or effect the other way, or a change in a side signal; inactive = no such curve, though single readings can be large or run the other way; the % refers to the polarisation
# TRPV1 agonist: HTS Assay for Compounds that Act as Agonists of the Vanilloid Receptor 1; activation, % at 8.33 µM; 320,000 compounds, 0.19% hits; TRPV1-expressing cells, Fluo-8 calcium influx, agonist mode; Transient receptor potential cation channel subfamily V member 1 (Homo sapiens), Q8NER1; in the data active = activation above about 80%; inconclusive = between about 30% and that limit
#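 TRPV1-expressing cells were cultured overnight at 35.5C and loaded with Fluo-8 calcium dye for 40 to 90 min at room temperature. After a 10 s baseline, compound was added and calcium influx was read kinetically for 3 min (ex 480/em 520 nm).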
# Menin MLL FP FL: qHTS Assay for Inhibitors Targeting the Menin-MLL Interaction in MLL Related Leukemias: Competition With Fluorescein Labeled MLL-derived Peptide. Fluorescence polarization, fluorescein-MLL peptide displacement from menin. FP activity change, % at 61.4 µM. 290,000 tested, under 10 active. AID 1766, 2009; active = well fitted curve in the direction sought with a large enough effect in the polarisation, not every such curve was filed as active; inconclusive = small, poorly fitted or top-dose-only effect, or effect the other way, or a change in a side signal; inactive = no such curve, though single readings can be large or run the other way; the % refers to the polarisation
# MLL CXXC-DNA inh: qHTS Fluorescence Polarization Assay for Inhibitors of MLL CXXC domain - DNA interaction. Histone-lysine N-methyltransferase 2A (Homo sapiens), Q03164. MLL-CXXC / FITC-HOXA9 DNA fluorescence polarization. AID 2662, 2010. 290,000 compounds, 0.037% hits. Potency, µM (doses to about 115 µM), most hits filed as inhibitors; active = well fitted inhibition curve with a large enough effect in the polarisation, with a control signal flat, not every such curve was filed as active; inconclusive = small, poorly fitted or top-dose-only effect, or effect the other way, or a change in a side signal; inactive = no such curve, though single readings can be large or run the other way; the % refers to the polarisation
#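 Purified MLL-CXXC (added from a 7 uM solution) was preincubated 5 min at ambient with pinned compounds in 50 mM Tris-HCl pH 7.5, 50 mM NaCl, 1 mM DTT, 0.05% BSA. Fluorescein-labeled HOX-A9 DNA (50 nM solution) followed, 30 min, then polarization read.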
# MLL CXXC FP-Fl: qHTS Fluorescence Polarization (FP) Assay for Inhibitors of MLL CXXC domain - DNA interaction: Fluorescein FP; MLL CXXC-DNA binding, fluorescein FP; Potency, µM (series often up to 345 µM), most hits filed as inhibitors; shares compounds with MLL CXXC-DNA inh; AID 624160, 2012; 200 compounds, 70% hits; note: nearly all actives have a fitted effect of over 80% in size
# MLL CXXC FP-TR: qHTS Fluorescence Polarization (FP) Assay for Inhibitors of MLL CXXC domain - DNA interaction: Texas Red FP | shares compounds with MLL CXXC-DNA inh | MLL CXXC-DNA binding, Texas Red fluorescence polarization | 200 compounds, 40% hits | AID 624161, 2012 | Potency, µM (top dose mostly 345 µM), usual class: inhibitors; note: nearly all actives have a fitted effect of over 75% in size
# MLL CXXC HTRF: qHTS Fluorescence Polarization (FP) Assay for Inhibitors of MLL CXXC domain - DNA interaction: HTRF Assay; shares compounds with MLL CXXC-DNA inh; MLL CXXC-DNA binding, HTRF, biochemical; Potency, µM (top dose mostly 172 µM), actives largely listed as inhibitors; 210 compounds, 30% hits; AID 624162, 2012; note: nearly all actives have a fitted effect of over 80% in size
# A number is an active result; . = inactive; ? = inconclusive; / = no result shown. Unless noted, calls come from the whole dose curve; as a rule, active = well fitted inhibition curve with a large enough effect; inconclusive = small, poorly fitted or top-dose-only effect; inactive = no such curve, though single readings can be large or run the other way.
SMILES,TRPV1 potentiator,Menin MLL FP TR,TRPV1 agonist,Menin MLL FP FL,MLL CXXC-DNA inh,MLL CXXC FP-Fl,MLL CXXC FP-TR,MLL CXXC HTRF
CN1C2CC(OC(=O)C(CO)c3ccccc3)C[C@@H]1[C@H]1OC21 (stereo partly drawn),/,.,/,.,/,/,/,/
CCc1ccccc1NC(=O)NNS(=O)(=O)c1cc(C)ccc1C,.,.,.,.,14.1µM,?,.,.
CCN1C(=O)NC(=O)/C(=C\c2cn(CC(=O)O)c3ccccc23)C1=O,.,.,.,.,?,/,/,/
CN(CCOc1ccc(C=C2C(=O)NC(=O)NC2=O)cc1)c1ccccn1,.,.,.,.,.,/,/,/
CN(C)c1ccc(C=C2C(=O)NC(=O)NC2=O)cc1[N+](=O)[O-],.,.,.,.,.,/,/,/
O=C1NC(=S)NC(=O)C12C(c1ccc(F)cc1)NC(=S)NC2c1ccc(F)cc1 (stereo not drawn),.,/,.,.,?,?,.,.
CN1[C@@H]2CC(OC(=O)[C@H](CO)c3ccccc3)C[C@@H]1[C@H]1O[C@H]12 (stereo partly drawn),/,.,/,.,/,/,/,/
CC(C)(C)OC(=O)C(Br)CCBr (stereo not drawn),/,.,/,.,/,/,/,/
O=c1c2ccccc2nc(CN2CCCCCC2)n1-c1ccc(F)cc1,.,17.8µM,.,.,.,/,/,/
COc1cc(C=C2C(=O)NC(=O)NC2=O)ccc1O,?,.,.,?,?,56.5µM,159µM,122µM
CC(CO)NC(=O)C1C=C2c3cccc4[nH]cc(c34)CC2N(C)C1 (stereo not drawn),/,.,/,?,31.6µM,142µM,?,.
O=[N+]([O-])c1ccc(NCc2ccccc2)c2nonc12,.,?,126.2,?,?,/,/,/
COc1ccc(N=Cc2c(O)n(Cc3ccccc3)c(=S)[nH]c2=O)c(OC)c1,/,/,/,?,31.6µM,159µM,.,.
Cc1ccc(N2C(=O)NC(=O)/C(=C\c3cn(CC(=O)O)c4ccccc34)C2=O)cc1,.,.,.,.,?,14.2µM,71.1µM,.
COC[C@H]1OC(=O)c2coc3c2[C@@]1(C)C1=C(C3=O)[C@H]2CCC(=O)[C@@]2(C)C[C@H]1OC(C)=O,/,10µM,/,?,/,/,/,/
Cc1cc2nc3c(=O)[nH]c(=O)nc-3n(C[C@H](O)[C@H](O)[C@H](O)COP(=O)(O)OP(=O)(O)OC[C@H]3O[C@@H](n4cnc5c(N)ncnc54)[C@H](O)[C@@H]3O)c2cc1C,/,.,/,?,?,/,/,/
CCOc1cc(C=C2C(=O)NC(=O)NC2=O)cc([N+](=O)[O-])c1O,.,?,.,.,31.6µM,20µM,89.5µM,19.3µM
O=P(O)(O)CCCl,/,.,/,.,/,/,/,/
COc1ccc(OCCOc2cccc(C=C3C(=O)NC(=O)NC3=O)c2)cc1,.,.,.,.,?,44.8µM,?,38.5µM
CN1[C@@H]2CC(OC(=O)[C@@H](CO)c3ccccc3)C[C@@H]1[C@H]1O[C@H]12 (stereo partly drawn),/,.,/,.,.,/,/,/
O=C(O)Cn1cc(/C=C2\C(=O)NC(=O)N(Cc3ccco3)C2=O)c2ccccc21,.,?,.,?,?,7.11µM,.,48.5µM
O=P(O)(O)C(Cl)(Cl)P(=O)(O)O,/,.,/,.,35.5µM,?,?,24.3µM

# Screens: PubChem, National Center for Advancing Translational Sciences (NCATS)
